# CHX counter = Cycloheximide Counterscreen for Small Molecule Inhibitors of Shiga Toxin | cell reporter, cycloheximide protein synthesis inhibition counterscreen | hit rate 12% among 300,000 | max response, % | AID 2314, 2010; in the data active = max response mostly above about 13%, no sharp cut-off; inactive = mostly below about 14%; note: read at 38.3 µM for the half of the compounds with a filed dose; 0% is about no effect
# Marburg entry inh = qHTS for inhibitors of binding or entry into cells for Marburg Virus; Marburg virus pseudotyped entry inhibition, cell reporter; Potency, µM (top dose mostly 37.8 µM), for inactives: at the highest dose activity change, negative = inhibition, most hits filed as inhibitors; hit rate 1.8% among 300,000; calls by dose curve; tested in HEK293 cells; note: potency is the fitted concentration of half-maximal effect; % is set by controls: 0 for no effect and ±100 for the full control effect
# Shiga toxin inh = A qHTS for Small Molecule Inhibitors of Shiga Toxin. Vero cells, Shiga toxin protein synthesis inhibition reporter. inhibition, % at 38.7 µM. hit rate 9.2% among 290,000. AID 2315, 2010; in the data active = inhibition mostly above about 28%, no sharp cut-off; inactive = mostly below about 43%; note: 0% is about no effect
# FMDV antiviral = High Throughput Screening for Foot and Mouth Disease Virus Antivirals; hit rate 1.2% among 410,000; FMDV antiviral cell-based qHTS; Potency, µM (titrated, usually from 57.9 µM), for inactives: top-dose activity change, negative = inhibition, most hits filed as inhibitors; calls by dose curve; tested in HEK293T cells; note: read-out not given here; potency is the fitted concentration of half-maximal effect; % is set by controls: 0 for no effect and ±100 for the full control effect; nearly all actives have a fitted effect of over 45% in size
# Lassa entry inh = qHTS for Inhibitors of binding or entry into cells for Lassa Virus | hit rate 1.2% among 300,000 | Potency, µM (top dose mostly 37.9 µM), for the others: top-dose activity change, negative = inhibition, usual class: inhibitors | Lassa virus pseudotype entry inhibition, cell reporter; calls by dose curve; tested in HEK293 cells; note: potency is the fitted concentration of half-maximal effect; % is set by controls: 0 for no effect and ±100 for the full control effect; nearly all actives have a fitted effect of over 50% in size
# HCV inh = qHTS Assay for Inhibitors of Hepatitis C Virus (HCV); Huh7.5.1 HCVcc-Cre infection, luciferase reporter, 44 h; Potency, µM (doses to about 41.8 µM), without a hit: at the top dose activity change, negative = inhibition, usual class: inhibitors; hit rate 3.4% among 340,000; AID 651820, 2012; active = well fitted inhibition curve with a large enough effect; inconclusive = small, poorly fitted or top-dose-only effect, or another doubt; inactive = no such curve, though single readings can be large or run the other way; note: potency is the fitted concentration of half-maximal effect; % is set by controls: 0 for no effect and ±100 for the full control effect
#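 Infectious HCVcc-Cre (~0.5 moi) was added to cells just after compound, with cells seeded 4 h earlier at 1,000 per well. Luciferase activity after 44 h culture reported infection; substrate was incubated 15 min at room temperature before reading.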
# Active calls of the source: *; u = inconclusive; x = not tested or not shown; [ ] = dose if it differs, or a comment. The list is not random: actives were taken first. Their share in the collection is about 13%.
SMILES,CHX counter,Marburg entry inh,Shiga toxin inh,FMDV antiviral,Lassa entry inh,HCV inh
Cc1ccc(S(=O)(=O)N2CCOC23CCN(S(=O)(=O)c2cccs2)CC3)cc1,x,-24.5%,x,14.5%,u,7.1%
CCC(CC)C(=O)Nc1nc(-c2ccc3c(c2)CCN3C(=O)C2CC2)c(C)s1,-5.3,u,-6.5,11.2µM*,11.2µM*,u
CCCS(=O)(=O)Nc1ccc(Nc2c3ccccc3nc3ccccc23)c(OC)c1,x,u,x,-13.5%,0.708µM*,u
Brc1ccc(-c2ncc3ccccn23)cc1,60.0*,x,88.2*,26.7%,x,14.1%
CC(C)c1ccc(OCc2nc(-c3ccccn3)no2)c(Br)c1,46.3*,u,66.8*,-13.4%,u,12.6µM*
O=C(NCCS(=O)(=O)N1CCN(c2ccccc2F)CC1)c1ccccc1C(F)(F)F,x,x,x,-11.3%,5.8%[46.1 µM],x
c1ccc2sc(N3CCN(Cc4ccc5c(c4)OCO5)CC3)nc2c1,x,x,x,17.4%,x,x
CCCC(=O)N=C1SC2CS(=O)(=O)CC2N1c1ccc(-c2nc3ccc(C)cc3s2)cc1 (stereo not given),43.6*,u,106.1*,42.6%,u,0.3%
Cc1cccc(NC(=O)Cn2cc(C(=O)C3CCCCC3)c3ccccc32)c1C,x,u,x,u,-29.0%[46.1 µM],x
Nc1c2c3c(sc2nc(=O)n1N)CCCC3,-3.3,12.9%,-5.8,6.6%,u,3.4%
CCS(=O)(=O)c1ccc(O)c(NC(=O)CCCC(=O)O)c1,-1.3,-3.4%,7.1,7.1%,-18.2%,11.4%
Cc1sc2ncnc(NCc3cccs3)c2c1C,-1.0,-15.0%,-9.4,14.1µM*,-9.6%,10µM*
CCN(CC(=O)NCc1ccc(F)cc1)C(=O)COc1ccc(C)c(C)c1,-3.6,-0.4%,24.4,8.3%,-10.0%,u
Cc1cc(OCc2cc(C(=O)N(C)CCOc3ccccc3)no2)cc(C)c1Cl,-1.8,x,-4.9,-13.1%,x,u
O=C(Nc1nc2cc3c(cc2s1)OCCO3)c1cccs1,26.8*,x,12.5,u,x,11.2µM*
CCOc1ccc2nc(SCc3ccc(C(=O)OC)o3)[nH]c2c1,27.9*,-2.9%,43.9*,2.4%,-1.7%,-13.7%
Cc1cc(C)cc(NC(=O)CSc2ccc(-c3ccccn3)nn2)c1,9.9,15.3%,-4.1,-16.2%,u,12.6µM*
COC(=O)C1=C(C)N(C)C(=O)NC1c1ccc(O)c(Cl)c1 (stereo not given),-2.7,x,2.2,-0.9%,x,5.1%
O=C(c1cnc2nc3ccccc3n2c1)c1cc(F)ccc1O,13.5*,16.8%,11.3,52.4%,u,6.7%
Cc1cc(SCCOc2ccccc2)nc(N)n1,28.3*,u,80.0*,31.1%,0.2%,-3.9%
CC(=O)Nc1ccc2c(c1)N(C(=O)CN(C)C)c1ccccc1CC2,-2.5,0.1%,-4.4,x,-2.7%,-5.9%
CCOc1ccc(S(=O)(=O)Nc2cccc(OC)c2)cc1,-2.7,u,16.2,43.7%,-16.1%,10µM*
CCOc1ccc(C(=O)Nc2ccccc2N2CCCC2)cc1,28.7*,2.9%,72.5,19.2%,-7.5%,u
O=[N+]([O-])c1cccnc1N1CCCCC1,-1.1,-2.5%,-6.4,9.3%,-4.6%,2.8%
Cc1cccc(N2C(=O)CC(N3CCN(c4ccc(Cl)cc4)CC3)C2=O)c1 (stereo not given),-4.8,x,x,-19.2%,x,9.2%
SMILES,CHX counter,Marburg entry inh,Shiga toxin inh,FMDV antiviral,Lassa entry inh,HCV inh
O=C1OC(c2cc(Br)c(O)c(Br)c2)c2ccccc21 (stereo not given),x,7.0%[46.1 µM],x,u,21.9%[46.1 µM],10.7%
CC(C)C(=O)N/N=C/c1ccc(OCc2ccccc2)cc1,3.2,-9.1%,26.7,-23.5%,-19.1%,-17.0%
CCc1c(C)nc2ncnn2c1N1CCCC(C(=O)Nc2cc(F)ccc2C)C1 (stereo not given),-3.2,u,-22.4,35.5µM*,-8.1%,-29.6%
COCCN=c1scc(-c2ccco2)n1/N=C/c1ccc(O)c(O)c1O,11.2,0.2%[46.1 µM],53.9,20.8%,-25.1%,-13.8%
Nc1nn(-c2cccc(F)n2)cc1-c1ccc(Cl)cc1,23.1*,u,76.8*,-18.0%,u,-16.0%
O=C(Nc1nccs1)c1ccc2c(c1)OCO2,19.5*,u,64.6*,51.4%,-11.7%[46.1 µM],-7.0%
O=C(Cc1ccc(Br)cc1)Nc1ccccc1N1CCCC1,-2.3,x,-4.2,u,x,-11.6%
CCOC(=O)c1cnc(SCCc2ccccc2)nc1N,35.2*,1.8%,97.0*,41.9%,u,-17.6%
O=c1c2c3c(sc2nc2n1CCCC2)CCC3,3.2,2.5%,-7.4,x,-9.8%,-10.6%
Cn1c(=O)c2c(SCCN3CCOCC3)nc(C3CCCC3)nc2n(C)c1=O,-1.3,14.3%,0.3,0.0%,10.2%,-3.6%
CC(C)c1ccc(C(=O)N2CCCN(C(=O)c3ccc(C(C)C)cc3)CC2)cc1,-2.5,u,-3.5,-29.3%,u,-4.2%
COc1ccccc1NC(=O)COC(=O)Cc1c[nH]c2ccccc12,12.1,-2.4%,15.0,-25.1%,11.2µM*,u
CC(C)OC(=O)CC(=O)CSc1nc2c(cc1C#N)CCCCC2,52.3*,-6.7%[46.1 µM],72.0*,42.3%,26.0%,18.6%
COc1ccc(CCN2CCCC(CN(C)C(=O)c3ccoc3C)C2)cc1 (stereo not given),32.4*,0.9%,40.3*,63.3%,-10.3%,-14.9%
CCn1cc(C(=O)NCCc2ccccc2)c(=O)c2cc(F)c(N3CCN(C)CC3)cc21,13.4*,-1.5%,11.4,23.7%,5.5%,10µM*
Cc1ccnc(SCc2nc3ccccc3s2)n1,32.4*,u,62.0*,34.4%,u,14.2%
CCOC(=O)c1ccc(N=C2NC(=O)CS2)cc1,-2.0,2.8%,-1.8,21.7%,4.0%,12.2%
CCOc1ccc(Nc2cc(C)nc3nc(C)nn23)cc1,-1.3,-0.1%,-8.8,3.8%,5.4%,5.4%[8.37 µM]
Cc1ccc(NC(=S)/N=C(\N)Nc2nc(C)c3ccccc3n2)cc1C,21.6*,u,20.0,-25.4%,-23.6%,11.2µM*
Cc1c2ccccc2nc2c(F)c(NC(C)C)c(F)c(F)c12,44.8*,u,55.4*,55.7%,15.5%,u
COc1cc(C(C[N+](=O)[O-])c2c(N)n(C)c(=O)n(C)c2=O)ccc1O (stereo not given),-8.4,u,-24.9,17.8µM*,u,u
O=C(CCc1nnc(CCCc2ccccc2)o1)NC(C1CC1)C1CC1,33.4*,u,55.2*,8.3%,-19.1%[46.1 µM],-12.0%
O=C(NCCN1C(=O)S/C(=C\c2ccccc2)C1=O)c1cc(S(=O)(=O)N2CCOCC2)c(Cl)cc1Cl,-0.7,u,-5.7,u,u,u
Cc1ccc(Nc2cc(=O)n(C)c(=O)[nH]2)cc1C,x,x,x,-23.3%,x,x
CCCC(=O)N1CCN(c2ccc(NC(=O)c3ccc([N+](=O)[O-])o3)cc2Cl)CC1,-15.9,u,-34.5,20µM*,u,u
CC(C)C(=O)Nc1nnc(SCc2cccc(F)c2)s1,13.6*,x,48.8*,7.4%,x,-1.2%
